This note sets out measurements from PubChem BioAssay (NCI).

The structures appear in SMILES notation. The panel holds about 83,000 compounds, 20% with a hit somewhere; the sample as a whole holds those more often.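 Results are percent growth after 48 hours of single-concentration exposure. 100 means growth as in untreated cells, lower positive values show inhibition; negative values down to -100 show cell death.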 Unmarked numbers belong to inactive results. The source made the active and inactive calls. How the source made its calls: active means growth percent below 10; inactive means the rest.

The experiment deals with MDA-MB-468 breast. Briefly: NCI-60 one-dose screen, 48 h (100 = growth as untreated, 0 = no growth, -100 = all killed). Particulars: 10 µM unless noted.
Consider `CC[C@H](CC[C@@H](C)[C@H]1CC[C@H]2[C@@H]3CC[C@@H]4CC(=O)/C(=C\c5ccncc5)C[C@]4(C)[C@H]3CC[C@]12C)C(C)C`, for which the growth was 105%.

Take `CCOC(=O)c1c(NC(=O)c2ccc(C(F)(F)F)cc2)sc2c3c(ccc12)OCN(C)C3`: the growth is -76.9% (active). The value for `COc1ccc(C2C(C#N)=C(N)Oc3c2sc2c(Br)cccc32)cc1` (stereo not given) was 3.82% (active). For `Cc1cc2ccccc2c2cc3ccccc3cc12` the value was 5.23% (active); for `C=C1C(=O)O[C@H]2[C@H]1CC/C(COC(=O)CCCCCC(=O)OC/C1=C/CC[C@@]3(C)O[C@H]3[C@H]3OC(=O)C(=C)[C@@H]3CC1)=C\CC[C@@]1(C)O[C@@H]21`, -33.4% (active); for `COc1ccc(-c2cc(-c3ccc(Cl)cc3)nc(SCCCC(=O)NO)n2)cc1OC`, -55.5% (active). On to `C=C(CBr)[C@@H]1CC[C@]2(COC(C)=O)CC[C@]3(C)[C@H](CC[C@@H]4[C@@]5(C)CCCNC(C)(C)[C@@H]5CC[C@]43C)[C@@H]12`, for which the growth was 25.1%. The value for `COC1OC(COS(=O)OC)C(O)C(O)C1OS(=O)OC` (stereo not given) was 96.4%. For `NC[C@@H]1O[C@H](O[C@@H]2[C@@H](CO)OC(O[C@@H]3[C@@H](O)[C@H](N)C[C@H](N)[C@H]3OC3O[C@H](CN)[C@@H](O)[C@H](O)[C@H]3N)[C@@H]2O)[C@H](N)[C@@H](O)[C@@H]1O` (stereo not given in full) the value was 110%. The value for `Cc1cc2nc(C)c(C)nc2cc1C` was 112%; that for `CC(CN(C)C)CN1c2ccccc2CCc2ccccc21` (stereo not given) was 41.7%; that for `COc1ccc2[nH]cc(-c3csc4nc(-c5ccccc5)cn34)c2c1` was 21.2%. Turning to `CCOC(=O)c1nn(-c2ccc(S(N)(=O)=O)cc2)c2nc(C)cc(=O)n12`, the growth was 99%. For `COc1cc(/C=N/Nc2nc(-c3ccc(F)cc3)c(C#N)c(N3CCOCC3)n2)ccc1O` the value was 87.4%. The value for `CCCCCCC(C)(O)c1ccccc1` (stereo not given) was 117%; that for `O=S(=O)(NCCNc1nccc(-c2c(-c3cccc(O)c3)nc3occn23)n1)c1ccccc1` was 88.4%. Take `N=C(N)c1ccc(-c2ccc(-c3ccco3)o2)cc1F`: the growth was -57.4% (active). The value for `O=C1C[C@H](N2C(=O)c3ccccc3S2(=O)=O)C2CO[C@@H]1O2` was 80.3%; that for `C=C1C(=O)O[C@H]2[C@H]1CC/C(COC(=O)NCc1c[nH]c3ccc(Cl)cc13)=C\CC[C@@]1(C)O[C@@H]21` was -70.9% (active); that for `COc1ccc2c(/C=C3/C(=O)NC(=S)NC3C)cc(=O)oc2c1` (stereo not given) was 90.4%. `CC(C)C(C)(C)C(=O)C(C)(C)C(C)(C)C`: the growth is 90.1%. For `CCOC(=O)C1=C(c2ccccc2)N=C2SC=C(c3ccc(Cl)cc3)N2C1c1ccc(Cl)cc1` (stereo not given) the value was 41.3%; for `C#Cc1c2c(c(OC)c3c1OCO3)[C@H]([C@H]1OC(=O)c3c1ccc(OC)c3OC)N(C)CC2`, 79.9%. The value for `CCc1c2c(nc3ccc(OCc4ccc(B5OC(C)(C)C(C)(C)O5)cc4)cc13)-c1cc3c(c(=O)n1C2)COC(=O)[C@]3(O)CC` was -42% (active). With `CC(=O)Nc1nc(C(=O)N2N=C(C)/C(=C/c3ccc(Cl)cc3)C2=O)cs1`, the growth was 103%. The value for `CN1C(=O)/C(=C/c2ccc(C(=O)Nc3ncc(Cc4cccc(Cl)c4)s3)cc2)SC1=S` was 37.7%. For `O=C(Nc1nc(-c2ccccc2)cs1)c1cc(-c2ccc(Br)cc2)nc2ccccc12` the value was 35.2%; for `N#C/C(C(=O)c1ccccc1)=C1/C(=O)Nc2ccc(F)cc21`, 106%; for `Cc1c(O)cccc1O`, 117%. Regarding `COc1cc(-c2cc(/C=C/C(=O)c3ccc(N)cc3)[nH]n2)cc(OC)c1OC`, the growth is -47.7% (active). The value for `O=C(CCCCC[P+](c1ccccc1)(c1ccccc1)c1ccccc1)NC(COC(=O)C(Cl)Cl)(COC(=O)C(Cl)Cl)COC(=O)C(Cl)Cl` was 84.4%; that for `FCOC(C(F)(F)F)C(F)(F)F` was 108%; that for `CCOC(=O)N1CCN(S(=O)(=O)c2oc(-c3ccc(Cl)cc3)nc2C#N)CC1` was 86.5%. The value for `COc1ccc(CC(C)=C(c2ccc(OCCN3CCCCCC3)cc2)c2ccc(OCCN3CCCCCC3)cc2)cc1` was -81.2% (active). For `CN1CCN(c2cc(Nc3cc(C4CC4)[nH]n3)nc(Nc3ccc(CC(=O)NCc4cccc(F)c4)cc3)n2)CC1` the value was 98.8%.
